The results in this text go back to ChEMBL document CHEMBL3433997, “St. Jude Leishmania screening dataset” (2016).

What all share (format): functional
The target in assay [1] is Solute carrier family 2, facilitated glucose transporter member 1 (Homo sapiens) (UniProt P11166). Briefly: ST_JUDE_LEISH: Cytotoxicity at 2uM final concentration against transgenic Leishmania Mexicana promastigotes LmGLUT1 that are glucose transport deficient and complemented with the human glucose transporter GLUT1. Activity is measured by DNA content using SYBR green in vitro.
Sequence of Solute carrier family 2, facilitated glucose transporter member 1 (Homo sapiens) (P11166 whole entry): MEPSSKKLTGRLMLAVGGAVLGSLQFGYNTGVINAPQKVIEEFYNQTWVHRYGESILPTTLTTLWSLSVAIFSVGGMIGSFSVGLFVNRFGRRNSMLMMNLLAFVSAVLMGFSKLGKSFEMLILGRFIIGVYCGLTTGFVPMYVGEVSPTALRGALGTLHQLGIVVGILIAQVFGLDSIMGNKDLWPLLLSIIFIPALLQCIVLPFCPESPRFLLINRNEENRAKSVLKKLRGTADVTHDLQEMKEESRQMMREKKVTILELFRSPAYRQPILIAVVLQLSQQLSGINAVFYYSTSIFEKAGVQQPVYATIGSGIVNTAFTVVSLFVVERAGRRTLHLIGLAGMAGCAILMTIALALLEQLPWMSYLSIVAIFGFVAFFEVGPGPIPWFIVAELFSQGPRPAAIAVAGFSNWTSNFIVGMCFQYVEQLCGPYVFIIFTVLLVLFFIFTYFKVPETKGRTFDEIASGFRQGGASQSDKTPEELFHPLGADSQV

Assay [2] has as its target Hexose transporter 1 (Plasmodium falciparum) (UniProt O97467). Briefly: ST_JUDE_LEISH: Cytotoxicity at 2uM final concentration against transgenic Leishmania Mexicana promastigotes LmPfHT that are glucose transport deficient and complemented with the Plasmodium falciparum hexose transporter. Activity is measured by DNA content using SYBR green in vitro.
Assay [3] addresses Glucose transporter (Leishmania mexicana) (UniProt O61059). Briefly: ST_JUDE_LEISH: Cytotoxicity at 2uM final concentration against transgenic Leishmania Mexicana promastigotes LmGT2 that are glucose transport deficient and complemented with the L. Mexicana glucose transporter 2. Activity is measured by DNA content using SYBR green in vitro.

With `O=C(NCCc1ccccc1F)c1ccc(N2CCN(c3ccncc3)CC2)cn1`, the inhibition (as a rule, the change of the read-out against control, counted positive when it falls) was determined as 10.3% in assay [1], 9.09% in assay [2] and 8.65% in assay [3].
For `CCNc1cc(C(=O)N[C@@H](Cc2ccoc2)[C@H](O)CNC(C)CCCC(C)C)cc(N2CCCCS2(=O)=O)c1` (stereo not given in full), in that order: 1.42%, 0.7% and 0.83%.
As to `Cc1ccc2[nH]c(C)cc(=NN=Cc3cccc(F)c3)c2c1`, the values for the inhibition in assay [1], in assay [2] and in assay [3] were 5.05%, 7% and 3.38%, respectively.
In the same order, the values of `O=C(c1ccc2ccccc2n1)N1CCCc2cc(Br)ccc21` are 8.95%, 1.96% and 0.16%.
In the same order, the values of `Cc1cc(NC(=O)NCCN2CCC(NC(=O)c3ccc(Cl)cc3)CC2)c2ccccc2n1` are 1.7%, 1.76% and 2.94%.
In the same order, the values of `O=C(NCC(NCCCNc1cc(=O)c2ccccc2[nH]1)c1cc(Br)cc(Br)c1)C1=CCCC1` (stereo not given) are 3.18%, 4.82% and 5.79%.
Regarding `COc1ccc2ncc(F)c(CCN3CC[C@H](NC(=O)c4ccc5c(n4)NC(=O)CS5)[C@H](O)C3)c2n1`, the inhibition amounted to 10.7% in assay [1], 9.73% in assay [2] and 1.48% in assay [3].
In the same order, the values of `O=S(=O)(NCCCN1CCOCC1)c1ccc2nccc(Nc3ccc(Oc4ccccc4)cc3)c2c1` are -1.16%, -0.87% and -0.94%.
For the compound `O=C(Nc1cccc(N2CCC(NCCCn3ccnc3)CC2)c1)c1cccc(C(F)(F)F)c1`, the inhibition in assay [1] was 0.98%; in assay [2], -0.71%; in assay [3] it was 3.8%.
In the same order, the values of `O=C(/C=C/c1ccccc1F)NC1CCC(CCN2CCc3ccc(-c4cccnc4)cc3CC2)CC1` (stereo not given) are 15.8%, 15.8% and 20.1%.
With `Oc1cc(NCc2ccccc2NCc2ccc(Cl)c(Cl)c2)nc2ccccc12`, the inhibition is 2.41% in assay [1], 3.68% in assay [2] and 3.11% in assay [3].
In the same order, the values of `Cc1ccc(CN(Cc2ccc(C(=O)N(C)C)cc2)Cc2ccc3c(c2)OCCO3)cc1C` are 0.09%, 0.35% and 0.35%.
For `CCN(CCCN1CCCCC1)c1cc(C)nc(Nc2cc(Cl)cc(Cl)c2)n1`, in that order: 0.93%, 2.39% and 1.01%.
For `COc1ccc2nccc(N3CCC(CCNCc4ccc5c(n4)NC(=O)CS5)CC3)c2c1`, in that order: 6.54%, 9.44% and 2.78%.
For `COc1ccc2c(CNCCCCCCNCc3c(OC)ccc4cc(OC)ccc34)c(OC)ccc2c1`, the figures for the inhibition in assay [1], in assay [2] and in assay [3] were 109%, 107% and 112%, respectively.
For `Clc1ccc(Nc2nc(-c3ccccn3)cs2)nc1`, in that order: 67.7%, 27.3% and 22.7%.
Regarding `O=C(C=Cc1ccc(Cl)c(Cl)c1)NC1CCN(CCc2ccccc2)CC1`, the inhibition in assay [1] is 0.9%; in assay [2], 1.06%; in assay [3], -4.41%.
`CCN(CC)CCN(Cc1ccc(-c2ccc(C(F)(F)F)cc2)cc1)C(=O)Cn1c(CCc2c(F)cc(F)cc2F)nc(=O)c2ccccc21`: the figures for the inhibition in assay [1], in assay [2] and in assay [3] were -0.61%, 0.48% and 0.56%, respectively.
For `CCc1ccc(NC(=O)c2ccc(CN3CCCN(CCC(C)C)CC3)cc2)cc1`, in that order: 7.61%, 4.69% and 5.85%.
For `O=C(Nc1ccccc1)N(Cc1ccccc1-c1cccc(CNC2CCCC2)c1)C1CCN(Cc2ccccc2)CC1`, in that order: 0.15%, 1.64% and 4.91%.
Consider `CN(C)CCNC(=O)c1csc(Nc2ccc(Cl)c(Cl)c2)n1`, for which the inhibition in assay [1] is 0.89%; in assay [2], 1.38%; in assay [3] it was 2.28%.
For `CC1(C)NC(N)=NC(=N)N1OCCNCc1ccc(Cl)cc1`, in that order: 4.58%, 4.01% and 3.92%.
For `CC1CN(S(=O)(=O)c2ccc(NC(=O)c3cc(-c4ccccc4O)n[nH]3)cc2)CC(C)O1` (stereo not given), in that order: 4.88%, 5.64% and 4.67%.
As to `Cc1nnc2sc(-c3cccc(NC(=O)c4ccc(N5CCCCC5)c([N+](=O)[O-])c4)c3)nn12`, the inhibition is 0.34% in assay [1], -1.03% in assay [2] and -0.5% in assay [3].
Consider `CC(C)(C)c1ccc2[nH]c(-c3ccc(/C=C/C(=O)NCc4ccc(Cl)c(Cl)c4)cc3)nc2c1`, for which the inhibition in assay [1] came out at 6%; in assay [2] it was 6.31%; in assay [3], 1.89%.
In the same order, the values of `N#Cc1cccc(C(O)C2CN(CCC3CCCCC3)CCC2(O)c2ccccc2)c1` (stereo not given) are -1.82%, -0.13% and 2.48%.
In the same order, the values of `CC(O)C(C)(CO)NCc1ccc2c3c(cccc13)-c1ccccc1-2` (stereo not given) are 15.7%, 11.2% and 5.35%.
Regarding `O=C(NCCCCN1CC=C(c2ccc3c(c2OCC2CC2)CCCC3)CC1)c1ccc(-c2ccc(C(F)(F)F)cc2)cc1`, the inhibition turned out to be 5.41% in assay [1], 5.39% in assay [2] and 5.23% in assay [3].
In the same order, the values of `COc1ccc(-c2ccc(NC(=O)c3ccc(C#N)cc3)cc2)cc1CN1CCN(C)CC1` are 4.24%, 1.9% and 2.76%.
Take `O=S(=O)(c1cc(Cl)sc1Cl)N(CCC(O)(C(F)(F)F)C(F)(F)F)Cc1cccc(O)c1`: the values for the inhibition in assay [1], in assay [2] and in assay [3] were 0.79%, 0.45% and 2.62%, respectively.
In the same order, the values of `O=C(NCCCN1CCC(N2CCCCC2)CC1)C1=Cc2cc(Br)ccc2OC1` are 1.4%, 2.63% and 0.26%.
Regarding `Nc1nc2c(ncn2OC[C@H](CO)OCP(=O)(O)O)c(=O)[nH]1`, the inhibition is 0.43% in assay [1], -1.69% in assay [2] and -1.85% in assay [3].
On to `Cc1noc(C)c1-c1cccc(CNCc2cccc(-c3cccc(-c4nc5ccccc5[nH]4)c3)c2)c1`, for which the inhibition stood at 0.14% in assay [1], 1.29% in assay [2] and 0.09% in assay [3].
As for `C[C@@H](COc1ccccc1)NCC(O)c1ccc([N+](=O)[O-])c(OCc2ccccc2)c1` (stereo not given in full), the inhibition in assay [1] was 0.54%; in assay [2], 0.96%; in assay [3], 0.1%.
For the compound `Clc1ccccc1CCNCC1CCN(CC2CCCCC2)CC1`, the inhibition in assay [1] was 4.24%; in assay [2], 5.3%; in assay [3] it was 1.76%.
